Laboratory results from PubChem BioAssay (NCATS).
Records with an inconclusive call do not appear. Activity calls are given as the source filed them. Calls come from the whole dose curve; as a rule, active = well fitted curve in the direction sought with a large enough effect; inconclusive = small, poorly fitted or top-dose-only effect, or another doubt; inactive = no such curve, though single readings can be large; an effect the other way counts as inactive or inconclusive.

Key:
[1] = qHTS for Inhibitors of Plasmodium falciparum (DD2) proliferation (AID 504314);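 note: parasite DNA measured by SYBR Green fluorescence after red cell lysis; plate controls were DMSO vehicle for no effect and artemisinin wells for full effect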
Summary of the method: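 Quantitative HTS growth inhibition: SYBR Green I binding to parasite DNA after 72 h drug exposure of infected erythrocytes (0.3% parasitemia, 2.5% hematocrit). Signals normalized per plate to inhibitor and vehicle wells.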

[2] = qHTS for Inhibitors of Plasmodium falciparum (GB4) proliferation (AID 504315);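 note: 0% = DMSO vehicle and -100% = 0.29 µM artemisinin control; nearly all actives have a fitted effect of over 50% in size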
Summary of the method: (§1)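 Erythrocytes infected with P. falciparum line (0.3% parasitemia, 2.5% hematocrit final) incubated with compounds 72 h at 37 °C, 5% CO2; SYBR Green lysis buffer added, fluorescence read next day. Normalized to 0.29 uM artemisinin and DMSO.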

[3] = qHTS for Inhibitors of Plasmodium falciparum (7G8) proliferation (AID 504316);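 note: series mostly up to about 6.7 µM; 0% = DMSO vehicle and -100% = 0.29 µM artemisinin full kill; nearly all actives have a fitted effect of over 65% in size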
Summary of the method: as §1

[4] = qHTS for Inhibitors of Plasmodium falciparum (HB3) proliferation (AID 504318);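 note: 0% = DMSO vehicle and -100% = artemisinin control; nearly all actives have a fitted effect of over 60% in size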
Summary of the method: as §1

[5] = qHTS for Inhibitors of Plasmodium falciparum (CP250) proliferation (AID 504320);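 note: plate controls were DMSO vehicle for no effect and 0.29 µM artemisinin control for full effect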
Summary of the method: as §1

[6] = target: Glutathione peroxidase 1 (Homo sapiens) (UniProt P07203); test: Primary qHTS Assay for Inhibitors of Recombinant Selenoprotein Glutathione Peroxidase 1 (GPX1) (AID 1845191); note: % is set by controls: 0 for no effect and ±100 for the full control effect; nearly all actives have a fitted effect of over 65% in size
Summary of the method: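 GR-coupled assay: compounds preincubated 30 min at room temperature with GPX1, then reaction started with CHP; final 10 nM GPX1, 1 mM GSH, 0.5 mM CHP, 0.5 mM NADPH, 100 nM GR, 0.01% BSA, pH 7.5 Tris buffer. NADPH fluorescence (340/450 nm) read at 0 and 15 min.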

Chain of Glutathione peroxidase 1 (Homo sapiens) (P07203 whole entry, looked up): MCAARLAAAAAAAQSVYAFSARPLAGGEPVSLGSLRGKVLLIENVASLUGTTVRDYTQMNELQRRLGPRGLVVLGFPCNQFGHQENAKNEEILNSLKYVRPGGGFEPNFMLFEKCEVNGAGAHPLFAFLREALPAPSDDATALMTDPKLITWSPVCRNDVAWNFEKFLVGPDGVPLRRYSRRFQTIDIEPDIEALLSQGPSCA

COC(=O)N1C(C2CC2)=Cc2ccccc2C1CC(C)=O (centres undefined)
inactive: activity, negative = inhibition [1] -2.33% [at 1.12 µM] | Potency [2] | Potency [3] | Potency [4] | Potency [5]

CC(C)CON=C1C[C@@H](O)[C@@H](O)[C@@H]2[C@H]3C(=O)N(Cc4ccc5c(c4)OCO5)C(=O)[C@@H]3CC[C@H]12
inactive: Potency [1] | Potency [2] | Potency [3] | Potency [4] | Potency [5]

COC(=O)C1(C(=O)OC)Cc2conc2[C@@H]1c1ccccc1
inactive: Potency [1] | Potency [2] | Potency [3] | Potency [4] | Potency [5]

O=C(/C=C/c1cccnc1)c1ccncc1
inactive: Potency [6]

CCN1C(=O)NC(c2cccc(C(F)(F)F)c2)C(C(C)=O)=C1C (centres undefined)
inactive: Potency [1] | Potency [2] | Potency [3] | Potency [4] | Potency [5]

COc1cccc([C@H]2Oc3ccc(OC)cc3C(=NO[C@@H](C)c3cn([C@H](CO)Cc4ccccc4)nn3)[C@H]2O)c1
inactive: Potency [1] | Potency [2] | Potency [3] | Potency [4]

COC(=O)CC=C[C@H](C)[C@@H](OCc1ccccc1Br)C(C)C
inactive: Potency [1] | Potency [2] | Potency [3] | Potency [4] | Potency [5]

C#CCCOC(=O)N1C2=NC(C(=O)OC)=C(C(=O)OC)[C@@H]3N(C)c4ccccc4[C@]23C[C@H]1C(=O)OC
inactive: Potency [1] | Potency [2] | Potency [3] | Potency [4] | Potency [5]

COC(=O)CC=C[C@H](C)[C@H](Cc1ccccc1Br)OC
inactive: Potency [1] | Potency [2] | Potency [3] | Potency [4] | Potency [5]

COc1ccc(-c2nc3c(c4c2C[C@H](c2ccccc2)OC4)CN(S(=O)(=O)c2ccc(Cl)c4nonc24)CC3)c(C)c1
inactive: Potency [1] | Potency [2] | Potency [3] | Potency [4] | Potency [5]

COC(=O)N[C@@H](c1cccs1)C(C(C)=O)C(=O)OC (some centres undefined)
inactive: Potency [1] | Potency [2] | Potency [3] | Potency [4] | Potency [5]

CCN1C(=O)[C@@H]2[C@H]3[C@H](O)[C@H](O)CC(=NO[C@@H]4O[C@H](COC(C)=O)[C@@H](OC(C)=O)[C@H](OC(C)=O)[C@@H]4OC(C)=O)[C@@H]3CC[C@H]2C1=O
inactive: Potency [1] | Potency [2] | Potency [3] | Potency [4] | Potency [5]

CCCCC1=CC2=C(c3ccco3)C(=O)C(C)(OC(=O)c3ccc(OC)cc3)C(=O)C2=CN1CCN1CCOCC1 (centres undefined)
inactive: Potency [1] | Potency [2] | Potency [3] | Potency [4]

COc1cccc([C@H](O)Cn2cc(-c3ccc(CON=C(C)C)cc3)nn2)c1
inactive: Potency [1] | Potency [2] | Potency [3] | Potency [4] | Potency [5]
